# Data from PubChem BioAssay AID565 (University of Pittsburgh Molecular Library Screening Center, 2006).
# Hit rate of the full screen: of about 65,000 compounds, about 1,200 (1.8%) were called active. No stated cut-off is given here; in the data, active means inhibition above about 50%; inactive means the rest. The sample as a whole holds a higher share of actives than the screen did.
# Target: Gag-Pol polyprotein (Human immunodeficiency virus type 1 group M subtype B (isolate HXB2)) (UniProt P04585)
# Assay: HIV-1 RT RNase H inhibitors, primary screen, biochemical, fluorescence (AID 565)
# Details: RT-RNase H RNA/DNA duplex cleavage, at 10 µM, stronger effect = higher value
row,Compound,inhibition
1,CCC(CC)C(=O)Nc1cc(C(=O)OC)cc(C(=O)OC)c1,-9.62% (inactive)
2,O=C(Cn1c(=S)nc2ccccn21)N1CCc2ccccc2C1,-12.1% (inactive)
3,CCC(=O)Nc1sc(C(=O)N2CCCCC2)c(C)c1C#N,0.57% (inactive)
4,CCOC(=O)Cc1csc(NC(=O)Nc2ccccc2)n1,-23.4% (inactive)
5,CCOC(=O)CSc1nnc(CNC(=O)c2cccs2)n1-c1ccccc1,-126% (inactive)
6,Fc1ccc(-c2nnc3sc(-c4ccc5c(c4)OCO5)nn23)cc1,66.3% (active)
7,CCCS(=O)(=O)N1CCCC(C(=O)NCCN2CCCCC2C)C1 (stereo not drawn),-24.4% (inactive)
8,c1ccc(Nc2nc(-c3ccncc3)cs2)nc1,-13.7% (inactive)
9,CCCNS(=O)(=O)c1ccc2c(c1)CCCN2C(C)=O,-15.5% (inactive)
10,CCOC(=O)c1c(NC(=O)c2ccc(Br)o2)sc2c1CCCC2,-13% (inactive)
11,N#CCSc1nc2ccccc2c(=O)n1-c1ccccc1,-15% (inactive)
12,COc1ccc(NC(=O)CN2CCN(S(=O)(=O)c3ccc(F)cc3)CC2)cc1Cl,-9.57% (inactive)
13,Oc1ccc(-c2csc(Nc3cccnc3)n2)cc1,34.2% (inactive)
14,CCOC(=O)c1c(NC(=O)CSc2nnc(C)c(=O)[nH]2)sc2c1CCC2,2.54% (inactive)
15,CCC(=O)Nc1cccc(NC(=O)CSc2nnc(-c3ccc(NS(C)(=O)=O)cc3)n2C)c1,-1.65% (inactive)
16,CCOC(=O)c1ccccc1NC(=O)CC1Nc2ccccc2NC1=O (stereo not drawn),71.6% (active)
17,CCOC(=O)c1sc(NC(=O)C(CC)Sc2nccn2C)nc1C (stereo not drawn),7.42% (inactive)
18,CC(C)(C)NC(=O)C(c1ccco1)N(Cc1ccc2c(c1)OCO2)C(=O)Cn1nnc2ccccc21 (stereo not drawn),9.38% (inactive)
19,Clc1ccc(Cc2nnc(-c3cccs3)o2)cc1,-42.9% (inactive)
20,CCN(CC)CCCN1C(=O)C(=O)/C(=C(/O)c2c(C)nc3ccccn23)C1c1ccc(C)o1 (stereo not drawn),-7.5% (inactive)
21,N#CCCn1cnc2ccccc21,-0.17% (inactive)

row,Compound,inhibition
1,O=C(c1ccccc1)N1CCN(C(=O)N2CCCCC2)CC1,-10.1% (inactive)
2,CCn1cc(NC(=O)Nc2ccc(OC)c(OC)c2)c(C(N)=O)n1,9.07% (inactive)
3,CCCc1nnc(NC(=O)CN2C(=O)c3ccccc3S2(=O)=O)s1,89.7% (active)
4,CCCOC(=O)CC1C(=O)NCCN1Cc1ccc(F)cc1 (stereo not drawn),15.5% (inactive)
5,O=C(Nc1cc(N2CCOCC2)ncn1)NC1(C(F)(F)F)Oc2ccc(Cl)cc2O1 (stereo not drawn),62.3% (active)
6,Cc1cc(C)n(C(=O)c2ccc(S(=O)(=O)N3CCCC3)cc2)n1,-7.85% (inactive)
7,O=C1c2cccnc2C(=O)N1Cc1cccs1,-2.26% (inactive)
8,O=C(NCCCN1CCN(Cc2ccccc2)CC1)C1CCN(S(=O)(=O)N2CCCC2)CC1,-16.5% (inactive)
9,Cc1ccc(-c2nn(-c3ccccc3)cc2CN(Cc2ccccc2)C(=O)CCC(=O)O)o1,81.7% (active)
10,COc1cccc(-c2nnc(NC(=O)c3ccc(S(=O)(=O)N(CC(C)C)CC(C)C)cc3)o2)c1,65.7% (active)
11,CCCc1[nH]nc2c1C(c1ccc(OC)c(Cn3nc(C)c(Br)c3C)c1)C(C#N)=C(N)O2 (stereo not drawn),7.36% (inactive)
12,CCc1c(C)sc(NC(=O)c2ccc(Br)o2)c1C(=O)OC,-67.1% (inactive)
13,Cc1nnc(SCCCn2c(N3CCCCC3)nc3c2c(=O)[nH]c(=O)n3C)s1,-3.25% (inactive)
14,O=C(c1ccccc1-c1ccccc1)N1CCOCC1,4.44% (inactive)
15,Cc1ccc(NC(=O)c2nc[nH]c2C(=O)N2CCCCC2)c(C(=O)c2ccccc2)c1,2.94% (inactive)
16,COc1cccc(-n2c(SCC(=O)NC3CCCCC3)nc3n[nH]c(C)c3c2=N)c1,-20% (inactive)
17,O=C(Nn1cc(C(=O)N2CCN(c3ccccc3F)CC2)c2ccccc2c1=O)c1cnccn1,-2.41% (inactive)
18,CCOC(=O)N1CCN(CC(=O)n2c(C)c(C)c3ccccc32)CC1,-3.69% (inactive)
19,COc1ccc(N2CCN(C(=O)CSc3ncnc4c3cnn4-c3ccc(OC)cc3)CC2)cc1,54.2% (active)
20,COC(=O)Cc1nc2ccccc2[nH]1,-25.6% (inactive)
21,CC1=C(C(=O)Nc2ccccc2)C(c2cccs2)C(C#N)=C(SCC#N)N1 (stereo not drawn),55.5% (active)

row,Compound,inhibition
1,Clc1ccc(Cc2nn3c(-c4ccncc4)nnc3s2)cc1,53.8% (active)
2,Cc1ccc(-n2nc(-c3ccco3)cc2C(=O)NCc2cccnc2)cc1,61.9% (active)
3,O=C(NC1CCCCC1)N1CCc2[nH]c3ccccc3c2C1,-1.26% (inactive)
4,CCOc1cccc(-n2nnnc2-c2ccc(OC)cc2)c1,-27.8% (inactive)
5,O=C(COc1ccc(S(=O)(=O)NCCc2ccccc2)cc1)N1CCCC1,-8.41% (inactive)
6,COc1ccc(N2CCN(CCNC(=O)c3nnc(Cc4c(F)cccc4Cl)o3)CC2)cc1,4.44% (inactive)
7,c1ccc(-n2ncc3c2ncn2c(CSc4nc5ccccc5s4)nnc32)cc1,63.5% (active)
8,CCn1c(=N)c(C(=O)NCCCOC)cc2c(=O)n3cccc(C)c3nc21,-13.1% (inactive)
9,CCOc1ccc2[nH]c(=O)c(CN(CCCO)C(C)=O)cc2c1,84.7% (active)
10,N#Cc1c(NC(=O)CCCN2C(=O)c3ccccc3C2=O)oc(-c2ccccc2)c1-c1ccccc1,19% (inactive)
11,CN(C)c1cc(N)c2ccccc2n1 (tested in a mixture with another compound),-10% (inactive)
12,Cc1nc(NC(=O)CCC(=O)O)sc1C(=O)N(C)C,0.73% (inactive)
13,Cc1cccc(-n2c(C)nc3cc(C(=O)N4CCC5(CC4)OCCO5)ccc32)c1,3.01% (inactive)
14,CC(=O)Nc1cccc2c1[n+]([O-])c(C)c(C)[n+]2[O-],-5.6% (inactive)
15,N#Cc1ccc(OCCN2C(=O)NC3(CCSC3)C2=O)cc1 (stereo not drawn),-7.99% (inactive)
16,CSCCC1NC2(C(=O)Nc3ccc(Cl)cc32)[C@@H]2C(=O)N(C3CCCC3)C(=O)[C@H]12 (stereo partly drawn),2.23% (inactive)
17,CN(C(=O)CSc1nnnn1-c1ccccc1)C1CCCCC1,-7.53% (inactive)
18,CC(=O)N1CCN(c2ccc(NCc3ccc(C(C)C)cc3)cc2)CC1,-16.6% (inactive)
19,COc1ccc(N2CCN(CCNC(=O)CCN3C(=O)COc4ccccc43)CC2)cc1,7.09% (inactive)
20,O=C1NC(c2ccncc2)Nc2sc3c(c21)CCCC3 (stereo not drawn),12.9% (inactive)
21,O=C(Nc1nccs1)C1CCCN1S(=O)(=O)c1cccc2cccnc12 (stereo not drawn),-30.1% (inactive)
